Reference: PubChem BioAssay AID624442 (Broad Institute, 2012)
Active and inactive are the calls of the source.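 How the source made its calls: active means activation curve reaches 40% at a concentration no higher than the top valid dose tested; inactive means signal falling instead of rising, plus the rest.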

Test: cellular ROS inducers, fluorescent dye readout – U2OS cells, fluorescence, dry powder, set 2, dose response (AID 624442)
Settings: U2OS ROS induction, H2DCF-DA fluorescence, stronger effect = higher value; at 38 µM unless noted

Max activation, inactive:
O=C(Nc1nc(SCc2ccccc2)ns1)C1CCC1 30.8%, Cc1ccccc1CSc1nsc(N)n1 27.9% [at 19.5 µM], Cc1cccc(CSc2nsc(N)n2)c1 24.3% [at 19.5 µM], Nc1nc(SCc2ccccc2Cl)ns1 17.6% [at 5 µM], O=C(Nc1ccccc1)Nc1nc(SCc2ccccc2)ns1 11.1%, Cc1ccccc1CSc1n[nH]c(N)n1 25.1% [at 1.2 µM], Nc1nc(SCc2ccc(F)cc2)ns1 15.9% [at 1.2 µM], O=C(Nc1nc(SCc2ccccc2)ns1)C1CC=CCC1 (configuration not stated) 65.2%, Nc1nc(SCc2ccccc2)ns1 14.6% [at 5 µM], Nc1nc(S(=O)(=O)Cc2ccccc2)ns1 18.5% [at 0.6 µM], Cc1ccccc1CSc1nnc(N)s1 16.2% [at 19.5 µM], Nc1nc(SCc2ccc(Cl)cc2Cl)ns1 32.3% [at 0.3 µM]
